# Data published in PubChem BioAssay (NCI).
# The panel holds about 83,000 compounds, 20% with a hit somewhere; the sample as a whole holds those more often.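 Assay: single dose, 48 h. Readout: percent growth (0 = no net growth; negative = cell death). Active: <10.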 Unmarked numbers belong to inactive results. Calls of active or inactive are those of the source.
# Columns and labels:
# Assay in all cases: NCI-60 one-dose screen, 48 h (100 = growth as untreated, 0 = no growth, -100 = all killed)
# Settings in all cases: 10 µM unless noted
# [1] = system: NCI-H23 lung
# [2] = system: NCI-H226 lung
# [3] = system: NCI-H322M lung
# [4] = system: HOP-62 NSCLC
# [5] = system: NCI-H460 lung
# [6] = system: A549/ATCC NSCLC
# [7] = system: 786-0 renal
# [8] = system: COLO 205 colon
SMILES,growth [1],growth [2],growth [3],growth [4],growth [5],growth [6],growth [7],growth [8]
CCC(C)CC(N)O (stereo not given),105%,98%,116%,122%,108%,106%,105%,109%
O=C(N/N=C/c1coc2ccccc2c1=O)c1cc2oc(-c3ccccc3)cc2[nH]1,113%,114%,89.4%,95.9%,105%,105%,106%,
N#CCc1ncc(-c2ccc(C(F)(F)F)cc2)c(NC2CCCCCC2)n1,25.7% [100 µM],55.3% [100 µM],68.1% [100 µM],71.7% [100 µM],8.28% [100 µM] (active),21.1% [100 µM],28.6% [100 µM],18.7% [100 µM]
Cn1c2ccccc2c2ccccc21,99%,103%,94.9%,90.8%,110%,108%,105%,104%
CCOC(=O)c1sc(NS(=O)(=O)c2ccccc2)nc1C,109%,106%,122%,-99.5% (active),109%,103%,89.4%,120%
CC(=O)Nc1nc(C)c(C(=O)N/N=C/N2CCCCC2)s1,108%,103%,123%,-100% (active),110%,104%,114%,114%
CC(=O)NCCN,111%,97.5%,108%,108%,109%,96.6%,98.3%,106%
COC(=O)[C@H](Cc1cn(C)cn1)NC(=O)[C@H](Cc1c[nH]c2ccccc12)NC(=O)Nc1cc(C(F)(F)F)cc(C(F)(F)F)c1,-72.4% [100 µM] (active),-47.9% [100 µM] (active),-41.9% [100 µM] (active),-92% [100 µM] (active),-25.8% [100 µM] (active),-50.8% [100 µM] (active),-83.8% [100 µM] (active),-77.1% [100 µM] (active)
COc1cc(-c2nn(-c3ccc(NC(=O)Nc4ccc(Cl)c(Cl)c4)cc3)cc2-c2ccncc2)ccc1Cl,22.9%,52.6%,68.4%,47.5%,7.14% (active),25.8%,4.3% (active),20.1%
COc1cc2c(c3c1c(=O)c1cccc(F)c1n3C)C=CC(C)(C)O2,99%,110%,79.5%,99.2%,102%,89.4%,103%,102%
CC[C@@H](C)/C=C(C)/C=C/C(=O)c1c(O)c(-c2ccc(OC(=O)[C@@]34CC[C@@](C)(C(=O)O3)C4(C)C)cc2)cn(O)c1=O,21.8%,36.8%,-4.05% (active),21%,-7.48% (active),43.6%,-31.8% (active),112%
CC(O)c1cc[cH-]c1.[Fe+2].c1cc[cH-]c1 (stereo not given),102%,91.2%,92.6%,99.4%,114%,101%,97.2%,108%
CC(=O)N1CCN(CCNC(=O)n2cc(-c3ccncc3)c(-c3ccc(O)c(Cl)c3)n2)CC1,109%,112%,141%,106%,103%,100%,113%,119%
CCCCCCC(C)N(CC(C)(C)O)C(=O)c1ccc([N+](=O)[O-])cc1 (stereo not given),99.2%,95.2%,91.1%,87.3%,105%,104%,94.5%,99.6%
COc1ccc2c(c1)cn1c3ccc(O)cc3[nH]c(=O)c21,23.3%,45.9%,41.1%,25.8%,-52.4% (active),26.8%,22.9%,4.21% (active)
O=c1[nH]c2cc(O)ccc2n2cc3c(F)cccc3c12,39.6%,60.8%,29.4%,21.1%,2.7% (active),22%,28.7%,66.2%

SMILES,growth [1],growth [2],growth [3],growth [4],growth [5],growth [6],growth [7],growth [8]
CC1(C)N=C(N)N=C(N)N1c1cccc(CCCCOc2ccccc2)c1,24%,43.4%,35.6%,11.4%,4.82% (active),11.2%,21.8%,29.3%
COc1cc(-c2nn(-c3ccc(NC(=O)c4ccc(Cl)c(Cl)c4)cc3)cc2-c2ccncc2)ccc1Cl,77.8%,88.3%,101%,52.7%,48.3%,68.3%,-34.5% (active),52.6%
O=C(CCl)c1ccc2c(c1)CCCC2,105%,108%,94.3%,107%,107%,101%,90.6%,113%
COc1ccc(/C=C2\CCCC3=C2N=C2SC=NN2C3c2ccc(OC)c(OC)c2)cc1OC (stereo not given),39.7%,45.3%,38.3%,35.3%,44%,31.9%,70.2%,22.7%
O=CN/N=C/c1ccc(Cl)c([N+](=O)[O-])c1,26.5%,35.4%,28.6%,20.8%,8.54% (active),14.5%,31.6%,26%
N#Cc1c2cccnc2c2nnc3cc(Cl)c(Cl)cc3n12,-20.2% (active),79.6%,44.5%,26.1%,34.2%,83%,81.2%,85.8%
CC(C)OCC1CO1 (stereo not given),110%,101%,100%,102%,97.7%,106%,113%,104%
COc1cc(-c2nn(-c3ccc(NC(=O)c4ccc(Cl)c(C(F)(F)F)c4)cc3)cc2-c2ccncc2)ccc1Cl,18.7%,55.5%,55.9%,5.59% (active),11.9%,29%,-84.5% (active),-22.4% (active)
COc1ccc(C(=O)NCCNc2nccc(-c3c(-c4ccc(F)cc4)nc4sccn34)n2)cc1,70.7%,54.8%,68.1%,64.8%,26.1%,34%,48.9%,47%
C=CCC(CCC(CC=C)C(=O)OCC)C(=O)OCC (stereo not given),108%,104%,83.3%,103%,105%,106%,98.5%,110%
COC(=O)c1cc(Nc2ccc(O)c3c2C(=O)c2c([N+](=O)[O-])ccc(O)c2C3=O)cc(C(=O)OC)c1,-20.3% (active),82.5%,-2.32% (active),72.8%,55.7%,-50.2% (active),88.7%,12%
O=C(NCCO)C(F)(F)F,109%,111%,105%,104%,109%,98.4%,93.9%,110%
CC(=O)c1ccc2c(c1)c1ccccc1n2C,94.1%,84.2%,86.2%,83.2%,98.5%,96.9%,96.6%,99.8%
CSCc1ncc(-c2ccc(C(F)(F)F)cc2)c(NC2CCCCCC2)n1,65.9% [25 µM],87.5% [25 µM],97.9% [25 µM],98.6% [25 µM],49.8% [25 µM],68.3% [25 µM],66.4% [25 µM],95% [25 µM]
O=C(CCl)NC1c2ccccc2Oc2ccccc21,70.4%,98.1%,97.9%,75.5%,64.8%,71.7%,77.2%,103%
COc1cccc(NC(=O)NCCNc2nccc(-c3c(-c4ccc(F)cc4)nc4sccn34)n2)c1,89.9%,85.9%,115%,99.4%,58.8%,54.4%,63%,69.3%
